Test results: PubChem BioAssay (NCI)
Compounds without any hit were thinned out: in the full panel of roughly 83,000, 20% have a hit.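 Single-dose data. Exposure time 48 hours. Values below 10 considered active.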 Calls of active or inactive are those of the source.

Key:
Assay in all cases: NCI-60 one-dose screen, 48 h (100 = growth as untreated, 0 = no growth, -100 = all killed)
Details in all cases: 10 µM unless noted
[1] = tested on: DU-145 prostate
[2] = tested on: K-562 leukemia
[3] = tested on: MALME-3M melanoma
[4] = tested on: MDA-MB-231 breast
[5] = tested on: RXF 393 renal
[6] = tested on: SF-268 CNS
[7] = tested on: SF-295 CNS
[8] = tested on: SF-539 CNS
[9] = tested on: UACC-257 melanoma
[10] = tested on: M14 melanoma

COc1cc(-c2c(-c3ccccc3)c[nH]c2C(=O)NCCCO)c(OC)c2c1OCO2
growth [1]: 111% (inactive) | growth [2]: 86.5% (inactive) | growth [3]: 108% (inactive) | growth [4]: 88.8% (inactive) | growth [5]: 93.5% (inactive) | growth [6]: 99.4% (inactive) | growth [7]: 101% (inactive) | growth [8]: 104% (inactive) | growth [9]: 106% (inactive) | growth [10]: 105% (inactive)

COc1cc(-c2ccc(-c3ccc(C(=N)N)s3)s2)cc(OC)c1OC
growth [1]: 36.2% (inactive) | growth [2]: -33.6% (active) | growth [3]: -90.7% (active) | growth [4]: 10% (inactive) | growth [5]: 54.1% (inactive) | growth [6]: 46.8% (inactive) | growth [7]: 51% (inactive) | growth [8]: -35.6% (active) | growth [9]: 75.7% (inactive) | growth [10]: -53.4% (active)

Nc1cc(-c2ccc(Cl)cc2)nn1-c1nc(-c2ccc(Br)cc2)cs1
growth [1]: 108% (inactive) | growth [2]: 105% (inactive) | growth [3]: 86.7% (inactive) | growth [4]: 97.3% (inactive) | growth [5]: 103% (inactive) | growth [6]: 106% (inactive) | growth [7]: 96.6% (inactive) | growth [8]: 97.9% (inactive) | growth [9]: 92.1% (inactive) | growth [10]: 96.1% (inactive)

O=C(NC1CCCCCC1)c1ccc2c(=O)n3c(nc2c1)CCCCC3
growth [1]: 94.3% (inactive) | growth [2]: 89% (inactive) | growth [3]: 91.1% (inactive) | growth [4]: 100% (inactive) | growth [5]: 105% (inactive) | growth [6]: 110% (inactive) | growth [7]: 116% (inactive) | growth [8]: 89.2% (inactive) | growth [9]: 112% (inactive) | growth [10]: 110% (inactive)

O=c1c2cccc3c(N4CCOCC4)ccc(c32)c2nc3ccccc3n12
growth [1]: 109% (inactive) | growth [2]: 80% (inactive) | growth [3]: 97.7% (inactive) | growth [4]: 82% (inactive) | growth [5]: 131% (inactive) | growth [6]: 109% (inactive) | growth [7]: 86.3% (inactive) | growth [8]: 90.5% (inactive) | growth [9]: 96.2% (inactive) | growth [10]: 104% (inactive)

Nc1ncc(-c2ccc3ncnc(N4CCc5cc(F)c(Cl)cc54)c3c2)cc1C(F)(F)F
growth [1]: 33.5% (inactive) | growth [2]: 15% (inactive) | growth [3]: 13.6% (inactive) | growth [4]: 23.9% (inactive) | growth [5]: -33.6% (active) | growth [6]: 34.1% (inactive) | growth [7]: 26% (inactive) | growth [8]: 8.36% (active) | growth [9]: 48.2% (inactive) | growth [10]: 33.8% (inactive)

Cc1cccc(CN(Nc2ccccc2)c2ccccc2)n1
growth [1]: 107% (inactive) | growth [2]: 87.5% (inactive) | growth [3]: 89.8% (inactive) | growth [4]: 118% (inactive) | growth [5]: 96.3% (inactive) | growth [6]: 101% (inactive) | growth [7]: 118% (inactive) | growth [8]: 96.6% (inactive) | growth [9]: 98.7% (inactive) | growth [10]: 105% (inactive)

CCN1C(=O)N(CC)C2C1NC(=S)N2/N=C/C=C/c1ccccc1 (stereo not given)
growth [1]: 7.35% (active) | growth [2]: 10.9% (inactive) | growth [3]: 53.7% (inactive) | growth [4]: 18.5% (inactive) | growth [5]: 18.8% (inactive) | growth [6]: 20.8% (inactive) | growth [7]: 3.58% (active) | growth [8]: -13.8% (active) | growth [9]: 55.1% (inactive) | growth [10]: 5.45% (active)

COc1ccc2c(O)cc3c(c2c1)[C@H](CCl)CN3C(=O)c1cc2cc(NC(=O)CCN3CCOCC3)ccc2[se]1
growth [1]: -0.877% (active) | growth [2]: 70.1% (inactive) | growth [3]: -88% (active) | growth [4]: -58.4% (active) | growth [5]: -88.4% (active) | growth [6]: -42.7% (active) | growth [7]: -77.7% (active) | growth [8]: -64.4% (active) | growth [9]: -47.5% (active) | growth [10]: -71.1% (active)

CN(C)C(=O)OCc1ccc2c(Cl)cc(Cl)c(O)c2n1
growth [1]: 39.7% (inactive) | growth [2]: 20% (inactive) | growth [3]: 46% (inactive) | growth [4]: 54.6% (inactive) | growth [5]: 67.6% (inactive) | growth [6]: 25.8% (inactive) | growth [7]: 34.5% (inactive) | growth [8]: 26.1% (inactive) | growth [9]: 48.5% (inactive) | growth [10]: 12.6% (inactive)

CCN1CCN(CCOc2ccc(CNc3ccc4nc(CCC5CCCCC5)[nH]c4c3)cc2)CC1
growth [1]: 50.3% (inactive) | growth [2]: 6.76% (active) | growth [3]: -88.2% (active) | growth [4]: -31.4% (active) | growth [5]: 28.2% (inactive) | growth [6]: 54.4% (inactive) | growth [7]: 48% (inactive) | growth [8]: -87.1% (active) | growth [9]: -69.4% (active) | growth [10]: -76.5% (active)

COc1cccc(-c2nn(-c3ccccc3)cc2-c2ccnc(-c3cccnc3)c2)c1
growth [1]: 104% (inactive) | growth [2]: 81.2% (inactive) | growth [3]: 83% (inactive) | growth [4]: 86.8% (inactive) | growth [5]: 107% (inactive) | growth [6]: 94.9% (inactive) | growth [7]: 89.2% (inactive) | growth [8]: 90.1% (inactive) | growth [9]: 117% (inactive) | growth [10]: 92.8% (inactive)
